# Shown are actives, neighbours in structure and some others; about 5.3% of the full set was active somewhere.
# FMDV inh: High Throughput Screening for Foot and Mouth Disease Virus Antivirals; Potency, µM (doses to about 57.9 µM), hits mostly inhibitors; 1.2% of 410,000 active; FMDV antiviral cell-based qHTS; AID 1159524, 2015; calls by dose curve; tested in HEK293T cells; also: read-out not given here; nearly all actives have a fitted effect of over 45% in size
# Vaccinia mCherry: qHTS for Stage-Specific Inhibitors of Vaccinia Orthopoxvirus: mCherry Reporter Primary qHTS | Vaccinia virus mCherry reporter infection, fluorescence | Potency, µM (series often up to 36.5 µM), actives largely listed as inhibitors | 0.63% of 310,000 active; calls by dose curve; tested in A549 cells; also: nearly all actives have a fitted effect of over 35% in size
# HCV inhibitor: qHTS Assay for Inhibitors of Hepatitis C Virus (HCV); Huh7.5.1 HCVcc-Cre infection, luciferase reporter, 44 h; Potency, µM (top dose mostly 41.8 µM), most hits filed as inhibitors; 3.4% of 340,000 active; active = well fitted inhibition curve with a large enough effect; inconclusive = small, poorly fitted or top-dose-only effect, or another doubt; inactive = no such curve, though single readings can be large or run the other way
#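 Antiviral activity was scored by luciferase reporter output from cells infected with HCVcc-Cre (~0.5 moi) in presence of compound, 44 h infection period, cells seeded 1,000/well 4 h prior.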
# Vaccinia Venus: qHTS for Stage-Specific Inhibitors of Vaccinia Orthopoxvirus: Venus Reporter Primary qHTS; Vaccinia virus Venus reporter expression, fluorescence; 0.46% of 330,000 active; Potency, µM (doses to about 36.5 µM), hits mostly inhibitors; calls by dose curve; tested in A549 cells; also: nearly all actives have a fitted effect of over 30% in size
# MARV entry inh: qHTS for inhibitors of binding or entry into cells for Marburg Virus | Marburg virus pseudotyped entry inhibition, cell reporter | AID 540276, 2011 | Potency, µM (titrated, usually from 37.8 µM), most hits filed as inhibitors | 1.8% of 300,000 active; calls by dose curve; tested in HEK293 cells
# LASV entry inh: qHTS for Inhibitors of binding or entry into cells for Lassa Virus. AID 540256, 2011. 1.2% of 300,000 active. Potency, µM (series often up to 37.9 µM), hits mostly inhibitors. Lassa virus pseudotype entry inhibition, cell reporter; calls by dose curve; tested in HEK293 cells; also: nearly all actives have a fitted effect of over 50% in size
# A number is an active result; 0 = inactive; ? = inconclusive; - = no result given; [ ] = another dose, or the depositor's remark.
SMILES,FMDV inh,Vaccinia mCherry,HCV inhibitor,Vaccinia Venus,MARV entry inh,LASV entry inh
CCCCN1CCc2c([nH]c3ccccc23)C1=O,0,-,0,0,?,0
Cc1cc(N)c2cc(NC(=O)/C=C/c3ccccc3Cl)ccc2n1,?,-,11.2µM,-,-,-
Cc1ccc(CN2CCN(CC(=O)NCCCN3CCN(c4ccc(F)cc4)CC3)C2=O)cc1,?,-,8.9µM,-,0,0
CCC(C)n1nccc1NC(=O)C(C)OC(=O)c1cc2ccccc2[nH]1 (centres undefined),?,-,?,-,0,0
CCc1ccc(-c2cc(C(F)(F)F)n3nc(C(=O)Nc4c(C)nn(Cc5ccc(F)cc5)c4C)cc3n2)s1,?,-,1.6µM,-,?,0
CCCCN(CC)c1nc(-c2ccncc2)nc2ccccc12,25µM,0,5.6µM,0,?,0
CCOC(=O)c1ccccc1NC(=O)c1ccc(N(C)S(C)(=O)=O)cc1,-,0,10µM,0,0,0
Cc1nc2ccccn2c1/C(O)=C1\C(=O)C(=O)N(CCN2CCOCC2)C1c1cccnc1 (centres undefined),0,-,1µM,0,0,0
COc1ccccc1/C=C/C(=O)Nc1cccc(S(=O)(=O)N2CCOCC2)c1,0,0,?,0,0,0
COc1ccccc1NS(=O)(=O)c1cccc(NC(=O)C2CC2)c1,0,-,0,-,-,-
COc1ccc(COC(=O)N/N=C2\C[C@@H](O)[C@@H](O)[C@@H]3[C@@H]4C(=O)N(c5cccc(Oc6ccccc6)c5)C(=O)[C@@H]4CC[C@@H]23)cc1,-,-,-,-,0,-
COc1cccc(CNC(=O)Cn2c(=O)oc3cc(S(=O)(=O)N4CCCC4)ccc32)c1,0,0,-,0,0,?
Cc1ccc(-c2nc3ncccc3o2)cc1NC(=O)COc1ccc(C(C)C)cc1,?,0,-,0,?,0
Cc1ccc(CSc2nc(-c3cccs3)ccc2C#N)cc1,0,0,-,0,0,0
CSc1ncnc2c1ncn2CCCNCc1ccccn1,0,0,-,0,-,-
COc1cc(O)c(C(=O)/C=C/c2ccc(OC)c(O)c2)c(OC)c1,0,?,-,?,-,-
CCCCN(CCCC)c1nc(-c2ccccc2)nc2ccccc12,0,0,-,0,-,0
CCOC(=O)CN1C(=O)NC(c2cccc(F)c2)C(C(=O)OC)=C1C (centres undefined),-,-,-,-,0,-
COc1ccc(OC)c(NC(=O)C(C)OC(=O)c2cc3ccccc3[nH]2)c1 (centres undefined),?,-,11µM,-,-,-
CS(=O)(=O)c1ccc(C(=O)OCC(=O)NCC2CCCO2)cc1[N+](=O)[O-] (centres undefined),-,0,-,0,-,-
COc1cccc(-c2cc3nc4c(c(N5CCC6(CC5)OCCO6)n3n2)CCC4)c1,0,-,15.8µM,-,-,-
O=c1[nH]c(=O)n(C2CC(O)C(CO)O2)cc1F (centres undefined),0,?,-,?,-,-
CCOc1ccc2nc3cc(N=Nc4ccc(N)nc4N)ccc3c(N)c2c1,0,0,11.2µM,0,0,0
Cc1cccnc1CCNC(=O)c1ccc(OC2CCN(Cc3ccccn3)CC2)cc1,?,0,0,0,?,0
CCN1CCN(CCCNC(=O)C2CCCN(c3nc4c(C)cc(C)cc4s3)C2)CC1 (centres undefined),0,0,10µM,0,-,-
SMILES,FMDV inh,Vaccinia mCherry,HCV inhibitor,Vaccinia Venus,MARV entry inh,LASV entry inh
CCOC(=O)C(=Cc1ccc(-n2cncn2)cc1)C(=O)OCC,28µM,?,0,?,?,11µM
CC(=O)N1CCc2cc(S(=O)(=O)NCCC(=O)NCCc3ccc(C)cc3)ccc21,?,0,10µM,0,?,?
O=C(OCCNc1nc(-c2ccccc2)nc2ccccc12)c1ccncc1,0,-,16µM,-,-,-
CN(Cc1ccccc1)C(=O)COC(=O)c1cc(NS(=O)(=O)c2cccs2)ccc1O,?,-,10µM,-,0,0
CCOC(=O)C(C(=O)OCC)C(Nc1ccc(Br)cc1)c1ccccc1 (centres undefined),13µM,-,0,-,0,0
OCCN1CCN(c2nc(NCc3ccco3)c3ccccc3n2)CC1,0,-,?,0,0,0
COc1ccc(-n2c(=O)c(-c3cccs3)nc3cnc(N4CCNCC4)nc32)cc1,0,-,-,-,-,-
COc1ccc2cc(/C=C3\SC(=S)NC3=O)c(N3CCOCC3)nc2c1,28µM,0,?,0,11µM,?
S=c1[nH]nc(-c2cc(-c3ccccc3)n[nH]2)n1/N=C/c1ccccc1,0,0[7.34 µM],0,0[7.34 µM],-,-
Cc1nc(NCCc2ccccc2)c2oc3ccccc3c2n1,?,-,10µM,-,?,0
COc1ccccc1N(C)S(=O)(=O)c1ccc(C(=O)NCC(c2ccco2)N2CCCCC2)cc1 (centres undefined),0,-,22µM,-,-,-
O=C(CN1CCC(C(O)(c2ccccc2)c2ccccc2)CC1)Nc1cc(Cl)ccc1Cl,-,0,0,0,?,8.2µM
Cc1ccc(NC(=O)CNc2ccc(Cl)c(Cl)c2)cc1S(=O)(=O)N(C)C,?,?,6.3µM,?,?,?
Cc1nc2c(sc(=S)n2Cc2ccco2)c(=O)n1CC(=O)Nc1cc(F)ccc1F,0,-,13µM,-,-,-
COc1ccc(C(=O)Nc2ccc3nc(SCC(=O)N(C)c4ccccc4)sc3c2)cc1,35µM,0,-,?,?,?
COc1cccc(NCc2cc(=O)oc3cc(C)c(C(C)C)cc23)c1,0,-,10µM,-,-,-
CCc1nc(CN2CCOc3ccc(C(O)C4CCCCC4)cc3C2)c(C)[nH]1 (centres undefined),0,0,-,0,-,-
COc1ccc(CCNC(=O)c2noc(C)c2[N+](=O)[O-])cc1OC,0,0,0,0,0,0
COCOCCn1cc(CN2CCS(=O)(=O)N(Cc3ccc(-c4ccc(F)nc4)cc3)C(C)C2=O)nn1 (centres undefined),0,0,-,0,?,-
O=C(NC1CC1)c1ccc2nc(-c3ccco3)c(-c3ccco3)nc2c1,-,0,-,0,-,-

# Screening results as filed in PubChem.
